Data on three compounds can be found in PubChem BioAssay AID2148 (The Scripps Research Institute Molecular Screening Center, 2009).

About 1,500 (62%) of roughly 2,400 compounds were called active. Rule as the data show it: active = inhibition above about 22%; inactive = the rest. So high a share suggests a set chosen from earlier hits. Only a selection was taken, and actives are over-represented in it overall.

This test has as its target Melanin-concentrating hormone receptor 1 (Homo sapiens) (UniProt Q99705). As to the kind of experiment: MCHR1 antagonists in cells, counter-screen for GPR7 antagonist project, cell-based, fluorescence, human (AID 2148).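 Also: 0% = vehicle with agonist and 100% = vehicle without agonist.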 The settings on record: MCHR1-expressing cells, fluorescence antagonist assay; at 4.4 µM; active compounds read high.
As usually defined, the inhibition is how much of the control response was suppressed. As for `COc1ccc(Br)cc1CNCCc1cccc(Cl)c1`, the inhibition was 44.1% (active). As for `CCOc1ccc(-c2cc(C)[n+](CCN(CC)CC)c(-c3ccc(OCC)cc3)c2)cc1`, the figure is 46.5% (active); as for `CCOC(=O)C1(Cc2ccc(Cl)cc2)CCN(C(C)CCn2cccn2)CC1` (stereo not drawn), 26% (active).
